Assay results from the supplement of paper PMC6992640.
Where a name gives a salt, the structure may show the parent alone. ± gives the standard deviation of the averaged measurements.

Assays:
Assay in all cases: cell viability (% of vehicle); higher = less cytotoxic
Conditions in all cases: 10 µM; 72 h
HCI01 = test system: HCI01 (cells of a triple-negative basal-like breast cancer xenograft)
HCI03 = test system: HCI03 (cells of an ER-positive luminal breast cancer xenograft)
HCI09 = test system: HCI09 (cells of a triple-negative luminal androgen receptor type breast cancer xenograft)
HCI11 = test system: HCI11 (cells of an ER-positive luminal breast cancer xenograft)
HCI13 = test system: HCI13 (cells of an ER-positive luminal breast cancer xenograft)
HCI16 = test system: HCI16 (cells of a triple-negative basal-like breast cancer xenograft)
UCD52 = test system: UCD52 (cells of a triple-negative basal-like breast cancer xenograft)
WHIM2 = test system: WHIM2 (cells of a triple-negative basal-like breast cancer xenograft)
WHIM30 = test system: WHIM30 (cells of a triple-negative basal-like breast cancer xenograft)
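Note: PDX cells carrying CMV promoter-driven luciferase, viability read as total photon flux per second by IVIS imaging following D-luciferin, vehicle control 0.1% DMSO.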

| Compound | cell viability (HCI01) | cell viability (HCI03) | cell viability (HCI09) | cell viability (HCI11) | cell viability (HCI13) | cell viability (HCI16) | cell viability (UCD52) | cell viability (WHIM2) | cell viability (WHIM30) |
| --- | --- | --- | --- | --- | --- | --- | --- | --- | --- |
| COc1ccc(CNc2nc(N3CCCC3CO)ncc2C(=O)NCc2ncccn2)cc1Cl (configuration not stated) [Avanafil] | 155 ± 7.5 | 117 | 102 ± 23 | 143 | 123 ± 11 | 121 | 104 ± 15 | 130 ± 2.6 | 135 ± 7.5 |
| Nc1ccc(O)c(C(=O)O)c1 [Mesalamine] | 110 ± 2.2 | 125 | 116 ± 8.1 | 103 | 130 ± 15 | 125 | 105 ± 2.3 | 92 ± 2.1 | 155 ± 27 |
| O=C([O-])c1ccccc1O.[Na+] [Sodium salicylate] | 96.1 ± 24 | 121 | 100 ± 7.2 | 91.4 | 107 ± 12 | 124 | 85.6 ± 3.5 | 89.1 ± 15 | 94.4 ± 3.4 |
| CC(C)c1nc(CN(C)C(=O)NC(CCN2CCOCC2)C(=O)NC(CCC(Cc2ccccc2)NC(=O)OCc2cncs2)Cc2ccccc2)cs1 (configuration not stated) [Cobicistat (GS-9350)] | 83.3 ± 3.6 | 74.2 | 53.3 ± 17 | 52.3 | 64.4 ± 11 | 128 | 67 ± 4.4 | 78.1 ± 3.2 | 96.6 ± 3.7 |
| CN(C)c1nc(N(C)C)nc(N(C)C)n1 [Altretamine] | 94.8 ± 11 | 96.7 | 89.6 ± 2.6 | 96.8 | 77.9 ± 3.4 | 108 | 78 ± 4.9 | 115 ± 5.7 | 109.4 ± 0.74 |
| CN(C)C(CCOc1cccc2ccccc12)c1ccccc1.Cl (configuration not stated) [Dapoxetine HCl] | 87.4 ± 15 | 79.4 | 96.9 ± 11 | 74.2 | 95.1 ± 13 | 70 | 47.9 ± 5.3 | 65.2 ± 12 | 98.4 ± 1.4 |
| CCNC(=O)CCCC=CCC1C(O)CC(O)C1C=CC(O)CCc1ccccc1 (configuration not stated) [Bimatoprost] | 80.9 ± 64 | 154 | 91.9 ± 22 | 97.5 | 118 ± 6.7 | 144 | 86.2 ± 4.6 | 98.4 ± 23 | 148 ± 9.5 |
| Cl.N#Cc1ccc2[nH]cc(CCCCN3CCN(c4ccc5oc(C(N)=O)cc5c4)CC3)c2c1 [Vilazodone Hydrochloride] | 135 ± 3.5 | 103 | 104 ± 18 | 122 | 113 ± 6.7 | 166 | 111 ± 3.3 | 109 ± 20 | 112 ± 17 |
| COc1cc(CNC(=O)CCCCC=CC(C)C)ccc1O [Capsaicin] | 105 ± 8.6 | 120 | 75.8 ± 1.6 | 90.6 | 101 ± 17 | 82.4 | 78.3 ± 5.6 | 90.1 ± 21 | 108 ± 12 |
| O=c1ccc2ccc(OCCCCN3CCN(c4cccc5sccc45)CC3)cc2[nH]1 [Brexpiprazole] | 136 ± 21 | 106 | 85.7 ± 10 | 102 | 123 ± 5.6 | 162 | 78.3 ± 6.2 | 115 ± 9.1 | 112 ± 8.2 |
| CC12CCC3c4ccc(O)cc4CC(CCCCCCCCCS(=O)CCCC(F)(F)C(F)(F)F)C3C1CCC2O (configuration not stated) [Fulvestrant] | 137 ± 7.5 | 89.1 | 65.5 ± 7.2 | 85.6 | 53 ± 6.5 | 95.7 | 78.9 ± 3.8 | 77.5 ± 36 | 129 ± 12 |
| CCC(=O)NCCC1CCc2ccc3c(c21)CCO3 (configuration not stated) [Ramelteon] | 98.9 ± 7 | 113 | 94 ± 8.3 | 93 | 94 ± 20 | 81.6 | 80.6 ± 1.4 | 80.7 ± 9.9 | 103 ± 3.4 |
| CCCN1CCCCC1C(=O)Nc1c(C)cccc1C.Cl (configuration not stated) [Ropivacaine HCl] | 98.4 ± 14 | 128 | 96 ± 5.6 | 86 | 96.2 ± 3.2 | 121 | 90.97 ± 0.57 | 92.8 ± 8.5 | 97.5 ± 4.7 |
| Cc1cnc(NC(=O)C2=C(O)c3ccccc3S(=O)(=O)N2C)s1 [Meloxicam (Mobic)] | 104 ± 10 | 125 | 96.1 ± 18 | 102 | 124 ± 5 | 88.8 | 80.5 ± 6.5 | 94 ± 12 | 81.3 ± 13 |
| CCC(C)C(=O)OC1CC(O)C=C2C=CC(C)C(CCC(O)CC(O)CC(=O)[O-])C21.[Na+] (configuration not stated) [Pravastatin sodium] | 142 ± 13 | 184 | 126 ± 28 | 113 | 142.3 ± 0.11 | 152 | 100 ± 3.8 | 105 ± 20 | 156 ± 1.8 |
| CC1(C)SC2C(NC(=O)C(N)c3ccccc3)C(=O)N2C1C(=O)O.O.O.O (configuration not stated) [Ampicillin Trihydrate] | 138 ± 26 | 124 | 94.6 ± 8.1 | 110 | 143 ± 7.4 | 120 | 82 ± 7.2 | 103 ± 2.1 | 95.8 ± 2.6 |
| CC(=O)N=c1sc(S(N)(=O)=O)nn1C [Methazolamide] | 103 ± 7.7 | 114 | 92.5 ± 21 | 119 | 119 ± 9.3 | 122 | 93.9 ± 16 | 94.6 ± 3.6 | 97.7 ± 1.2 |
| CN1CCN(c2nc(C3=C(c4c[nH]c5ccccc45)C(=O)NC3=O)c3ccccc3n2)CC1 [Sotrastaurin (AEB071)] | 134 ± 40 | 102 | 173 ± 34 | 136 | 109 ± 1.9 | 111 | 63.9 ± 1.5 | 195 ± 10 | 111 ± 6.1 |
| NC(=O)c1ccc(I)c([N+](=O)[O-])c1 [Iniparib (BSI-201)] | 121 ± 21 | 198 | 123 ± 20 | 82.6 | 124 ± 31 | 106 | 114 ± 5.4 | 181 ± 22 | 129 ± 22 |

| Compound | cell viability (HCI01) | cell viability (HCI03) | cell viability (HCI09) | cell viability (HCI11) | cell viability (HCI13) | cell viability (HCI16) | cell viability (UCD52) | cell viability (WHIM2) | cell viability (WHIM30) |
| --- | --- | --- | --- | --- | --- | --- | --- | --- | --- |
| Cc1cc(C#N)cc(C)c1Oc1nc(Nc2ccc(C#N)cc2)nc(N)c1Br [Etravirine (TMC125)] | 107 ± 6.5 | 127 | 91.9 ± 4.6 | 93.4 | 86.559 ± 0.026 | 109 | 99.3 ± 18 | 92.3 ± 3.6 | 137.8 ± 0.96 |
| CN(CCOc1ccc(CC2SC(=O)NC2=O)cc1)c1ccccn1 (configuration not stated) [Rosiglitazone] | 176 ± 35 | 162 | 129 ± 33 | 153 | 189 ± 26 | 142 | 124 ± 10 | 174 ± 17 | 199 ± 3.1 |
| O=C(O)C=Cc1ccc(Cn2ccnc2)cc1 [Ozagrel] | 95.1 ± 6.6 | 145 | 90.9 ± 16 | 106 | 116 ± 6.6 | 98.4 | 88 ± 3.2 | 97.8 ± 2.4 | 87.2 ± 20 |
| C=CCNC(N)=S [Allylthiourea] | 96.4 ± 7.7 | 118 | 94.1 ± 19 | 97.4 | 64.8 ± 14 | 107 | 129 ± 35 | 108 ± 35 | 130 ± 8 |
| CCOC(=O)C1=C[C@]2(CC)CCCN3CCc4c(n1c1ccccc41)[C@@H]32 [Vinpocetine] | 107 ± 21 | 108 | 94.4 ± 14 | 106 | 88.5 ± 11 | 112 | 110 ± 9 | 93.4 ± 7.8 | 125 ± 11 |
| Cc1cnc(C(=O)NCCc2ccc(S(=O)(=O)NC(=O)NC3CCCCC3)cc2)cn1 [Glipizide] | 104 ± 16 | 128 | 106 ± 16 | 108 | 93.1 ± 1.8 | 99.1 | 83.6 ± 5.6 | 87.2 ± 11 | 138 ± 12 |
| CN1C2CCCC1CC(NC(=O)c1nn(C)c3ccccc13)C2 (configuration not stated) [Granisetron] | 112 ± 1.8 | 119 | 108 ± 9.4 | 81.8 | 108 ± 12 | 89.3 | 105 ± 4.6 | 110 ± 28 | 133 ± 31 |
| C#C[C@]1(O)CC[C@H]2[C@@H]3CCC4=CCCC[C@@H]4[C@H]3C(=C)C[C@@]21CC [Desogestrel] | 94.9 ± 2.5 | 146 | 81 ± 11 | 87.2 | 41.5 ± 5.2 | 97.5 | 74.4 ± 2 | 64.2 ± 39 | 71.8 ± 53 |
| OC(CCCN1CCCCC1)(c1ccccc1)c1ccccc1 [Diphenidol HCl] | 117 ± 19 | 139 | 107 ± 12 | 82.5 | 88.1 ± 2.6 | 118 | 101 ± 25 | 108 ± 9.6 | 113 ± 11 |
| C[N+](C)(C)CCOC(=O)CCC(=O)OCC[N+](C)(C)C.O.O.[Cl-].[Cl-] [Succinylcholine Chloride Dihydrate] | 109 ± 8 | 104 | 96.9 ± 9.6 | 97.2 | 112 ± 16 | 101 | 61.6 ± 1.2 | 89.3 ± 5.8 | 133 ± 22 |
| CNCC(O)c1ccc(O)c(O)c1.Cl (configuration not stated) [Epinephrine HCl] | 102 ± 3.8 | 112 | 91.6 ± 15 | 76.6 | 118 ± 17 | 119 | 118 ± 11 | 142 ± 3.3 | 100 ± 1.1 |
| CCCNC(C)C(=O)Nc1c(C)csc1C(=O)OC.Cl (configuration not stated) [Articaine HCl] | 104 ± 4.9 | 115 | 116 ± 7 | 96.9 | 79.6 ± 10 | 133 | 94.3 ± 5.7 | 104 ± 18 | 129 ± 5.7 |
| CN1CCN(C2=c3ccccc3=Nc3ccc(Cl)cc3N2)CC1 [Clozapine] | 95.4 ± 14 | 130 | 101 ± 11 | 87.2 | 106 ± 1.6 | 123 | 83.6 ± 11 | 85.298 ± 0.078 | 122 ± 15 |
| C1N2CN3CN1CN(C2)C3 [Methenamine] | 89.3 ± 14 | 127 | 101 ± 14 | 90.8 | 177 ± 29 | 104 | 90.2 ± 4.5 | 91.8 ± 2.4 | 142 ± 4.7 |
| CC(Nc1ncnc2nc[nH]c12)c1cc2cccc(Cl)c2c(=O)n1-c1ccccc1 (configuration not stated) | 91.5 ± 1.5 | 53.1 | 71.9 ± 26 | 66.4 | 45.8 ± 4.9 | 81.8 | 67.3 ± 1.7 | 51.1 ± 15 | 95.3 ± 2.1 |
| C[C@H]1COc2c(N3CCN(C)CC3)c(F)cc3c(=O)c(C(=O)O)cn1c23 [Levofloxacin] | 102 ± 26 | 109 | 88 ± 17 | 89.6 | 124 ± 50 | 123 | 88.7 ± 1.4 | 104 ± 12 | 132 ± 2.4 |
| Cc1cncc(CN2CCC(=C3c4ccc(Cl)cc4CCc4cccnc43)CC2)c1.O=C(O)C=CC(=O)O [Rupatadine Fumarate] | 89.8 ± 4.1 | 87.7 | 42 ± 3 | 70.2 | 58.2 ± 9.9 | 109 | 63.1 ± 3.4 | 78 ± 7.6 | 81.2 ± 3.8 |
| CCCCNC(=O)NS(=O)(=O)c1ccc(C)cc1 [Tolbutamide] | 80.9 ± 42 | 118 | 91.4 ± 5.3 | 83.6 | 88.9 ± 3.6 | 101 | 96.6 ± 5.1 | 105 ± 25 | 101 ± 8.5 |
| CN1CCCC[C@H]1CCN1c2ccccc2Sc2ccc(S(C)=O)cc21.O=S(=O)(O)c1ccccc1 (some centres not stated) [Mesoridazine Besylate] | 115 ± 9.3 | 77.9 | 132 ± 60 | 98.2 | 122 ± 10 | 106 | 95.9 ± 8.8 | 85.8 ± 21 | 103 ± 7.5 |
